Compound activity from PubChem BioAssay.
HMGR II inh – E. faecalis class II HMG-CoA reductase inhibition; actives 0.41% (n = 190,000); purified E. faecalis HMGR, NADPH absorbance 340 nm kinetic; inhibition, % at 10 µM;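 active means inhibition above a set limit, the median over all tested compounds plus 3 SD, cut at about 9.5% in these data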;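 further: enzyme runs in reverse so mevalonate oxidation gives rising NADPH absorbance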
PGE2 EP2 inh – blocks the human prostaglandin E2 receptor EP2. C6 glioma cells expressing human EP2, cAMP TR-FRET; cells stimulated with saturating PGE2. actives 0.52% (n = 260,000). AID 1422. inhibition, % at 25 µM. P43116;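 active means percent inhibition above 40 after rounding to a whole number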;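 further: rat C6 glioma host cells with rolipram phosphodiesterase inhibitor present; the protocol text gives 20 µM as final concentration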
Target sequence (P43116 whole entry, looked up): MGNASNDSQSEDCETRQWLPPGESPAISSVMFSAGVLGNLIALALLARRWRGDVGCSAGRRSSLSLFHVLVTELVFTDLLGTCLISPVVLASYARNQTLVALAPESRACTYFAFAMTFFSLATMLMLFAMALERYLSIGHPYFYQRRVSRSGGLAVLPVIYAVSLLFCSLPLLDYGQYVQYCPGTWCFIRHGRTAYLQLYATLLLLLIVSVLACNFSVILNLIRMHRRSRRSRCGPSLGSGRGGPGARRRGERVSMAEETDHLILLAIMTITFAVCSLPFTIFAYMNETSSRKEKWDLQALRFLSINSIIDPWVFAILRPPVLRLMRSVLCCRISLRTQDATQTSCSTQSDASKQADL
EP2 mod – modulators of human EP2 prostaglandin E2 receptor. EP2-expressing cells, cAMP HTRF FRET, PGE2 co-stimulation. induction, % at 25 µM. actives 0.83% (n = 260,000). AID 940;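 active means compounds whose cAMP rise, as percent of the full-agonist control response, exceeds 60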;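 further: rat C6 glioma line stably carrying human EP2 under a CMV promoter; the protocol text gives 20 µM as final concentration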
Calpain2 inh – calpain II (pig) inhibition; purified calpain II, fluorogenic peptide substrate, 30 min; inhibition, % at 16 µM; actives 0.37% (n = 220,000); AID 1236;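 active means inhibition above about 50%, limit read from the data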
Furin inh – inhibitors of human furin; purified furin, fluorogenic substrate cleavage; P09958; inhibition, % at 20 µM or 30 µM; actives 0.061% (n = 220,000); in the data active means inhibition above about 25%
Hits are given with their value; n = inactive; x = not tested or not shown; ! = a repeat was not active. Hits are enriched below; roughly 1.9% of the tested compounds scored in any of these assays.

SMILES	HMGR II inh	PGE2 EP2 inh	EP2 mod	Calpain2 inh	Furin inh
CC1(C)O[C@H]2[C@@H](O1)[C@@H](On1nnc3ccc(Cl)cc31)O[C@@H]2[C@@H]1COC(C)(C)O1	x	52	n	x	x
Cn1c(=S)c2[nH]c(SCCN3CCCC3)nc2n(C)c1=O	x	n	n	n	n
Cc1cc(=Nc2ccc3c(c2)c(N)cc(C)[n+]3C)nc(N)n1C	x	42.4	n	x	x
CCc1nn(CC(=O)NCc2ccccc2OC)c(=O)c2cc3ccsc3n12	x	x	n	x	x
c1ccc(CSc2ccc(-c3cccs3)nn2)cc1	n	n	n	n	n
C[C@@]12CCC(=O)C=C1CC[C@H]1[C@H]2[C@@H](O)C[C@]2(C)[C@@H]1CC[C@@]2(O)C(=O)COC(=O)C1CCCC1	x	50	n	x	x
CCOC(=O)c1oc2ccccc2c1NC(=O)c1cccc(OC)c1	n	n	62.7	n	n
O=C(CCN1C(=O)c2ccccc2C1=O)N(CCO)Cc1ccccc1	n	x	n	n	26.6
CC(C)CO/C(=N/S(=O)(=O)c1ccccc1)c1ccccc1	n	n	65	n	n
CC(C)(C)n1nnnc1C(c1cccc(C#N)c1)N1CCCc2ccccc21 (stereo not drawn)	n	103!	n	n	n
CCC(C)(C)n1nnnc1C(c1cc2cc3c(cc2[nH]c1=O)OCCO3)N1CCCC1 (stereo not drawn)	x	n	n	x	x
CCCC(=O)Nc1cc(-c2nc3ccccc3o2)ccc1OC	x	n	n	x	x
CCOC(=O)CSc1nc2c(C)cccc2cc1CC	x	n	73	x	x
COc1cccc([C@@H]2C[C@H](C(=O)NCc3ccco3)N(C)S(=O)(=O)N2)c1	x	x	n	x	x
Cc1ccccc1OCCC(=O)OCC(=O)Nc1cc(S(=O)(=O)N2CCOCC2)ccc1Cl	13.4	n	n	n	n
CC1Cc2ccccc2N1C(=S)NC(=O)c1ccco1 (stereo not drawn)	n	n	n	52	n
O=C(NC1(c2ccc3c(c2)OCO3)CCCC1)c1ccccn1	x	x	n	x	x
CCOC(=O)c1cnc2ccc(F)cc2c1Nc1ccc(NC(C)=O)cc1	x	n	n	x	x
C=C[C@@]1(C)CC(=O)[C@@]2(O)[C@](C)(O1)[C@@H](OC(C)=O)[C@@H](O)C1C(C)(C)CC[C@H](O)[C@@]12C (stereo partly drawn)	x	n	104.1	x	x
O=[N+]([O-])c1ccc(NCCCNS(=O)(=O)c2ccc(Cl)cc2)c(Cl)c1	n	x	n	71.2	n
COc1cc(OC)cc(C2C(C#N)=C(N)SC(N)=C2C#N)c1	x	n	n	x	x
C=CCn1c(Oc2ccccc2)nc2c1c(=O)n(C)c(=O)n2C	16.3	n	n	n	n
Nc1sc2c(c1C(=O)c1ccc(Br)cc1)CCC2	x	n	78	x	x
Cn1nnnc1SCC(=O)Nc1ccc(F)cc1F	x	n	n	x	x
Nc1cccc2nsnc12	x	n	n	n	n
SMILES	HMGR II inh	PGE2 EP2 inh	EP2 mod	Calpain2 inh	Furin inh
COc1ccc(C2(C(=O)N3CCC(c4ccc5c(c4)OCO5)CC3)CC2)cc1	x	x	n	x	x
Cc1ccc(C(=O)Nc2ccc(N3CCN(C(=O)C(C)C)CC3)cc2)c(Cl)c1	x	n	n	x	x
Cn1cc(-c2ccccc2C(N)=O)c(=O)c2cc(Cl)ccc21	n	n	n	n	n
Cc1cc(C(=O)N2CCCC(c3ncncc3-c3ccncc3)C2)c(C)[nH]1 (stereo not drawn)	x	x	n	x	x
CCC(=O)NNC(=O)CSc1nnnn1-c1ccc2c(c1)OCCO2	x	n	n	x	x
CC(=O)c1cccc(NS(=O)(=O)c2ccc3c(c2)OCCO3)c1	x	n	n	x	x
CSc1nc(-c2ccccc2)cn1-c1ccc(NC(C)=O)cc1	9.8	n	n	n	n
Cc1cc2c(cc3c(=O)n(CC(=O)N(Cc4ccccn4)C4CC4)nc(C)n32)s1	x	x	n	x	x
CCCSc1ncc(CN2CCN(C3CCCCC3)C(=O)C2)cn1	x	n	n	x	x
Cn1c(C(=O)N(Cc2ccccc2)Cc2cccs2)cc2sccc21	n	n	65!	n	n
CC1(c2ccccc2NC(=O)c2cccs2)CC1	x	n	65	x	x
COc1ccc(C(=O)NC(=S)Nc2ccc(S(=O)(=O)Nc3nccs3)cc2)cc1OC	x	43.4	n	x	x
CCCC(c1nnnn1C1CCCC1)N1CCN(c2cc(C)ccc2C)CC1 (stereo not drawn)	x	n	n	x	x
Cc1nc(NCCCCCC(=O)O)c2c(C)c(C)sc2n1	x	n	n	x	x
COc1ccc(CN(Cc2cnc[nH]2)CC2CCCO2)c(OC)c1 (stereo not drawn)	x	n	n	x	x
CC1(C)Cc2c(sc3[nH]c(=S)n(Cc4ccco4)c(=O)c23)CO1	n	40.3	n	n	n
Cc1ccc(-c2cc(C(=O)Nc3cccnc3)no2)cc1	x	n	n	x	x
NC(=O)CN1C(=O)C2CCCN2S(=O)(=O)c2ccccc21 (stereo not drawn)	x	n	n	x	x
COc1ccc(OC)c(Nc2c(C)c(C)nc3ncnn23)c1	x	n	n	x	x
CC(=O)O[C@H]1CC[C@@]2(C)C(=CC[C@@H]3[C@H]4CC[C@@H](c5cc(C(F)(F)F)n(C(C)=O)n5)[C@]4(C)CC[C@H]32)C1	x	41.9	n	x	x
c1ccc2c(CN3CCN(Cc4c[nH]c5ccccc45)CC3)c[nH]c2c1	x	62	n	x	x
CCOc1ccc2[nH]c(=O)c(CN(CC3CCCO3)C(=S)NC3CCCCC3)cc2c1 (stereo not drawn)	x	n	69.8	x	x
COc1cc(C2OCC3C(c4ccc(OC5OC(CO)C(O)C(O)C5O)c(OC)c4)OCC23)ccc1O (stereo not drawn)	n	n	n	n	n
CCC(c1nnnn1C1CCCCC1)N(Cc1cccs1)Cc1cc2ccc(C)c(C)c2[nH]c1=O (stereo not drawn)	x	n	n	x	x
CCNc1nc(NC(C)C)nc(SCCOC(=O)c2ccccc2)n1	n	n	61.4	n	n
SMILES	HMGR II inh	PGE2 EP2 inh	EP2 mod	Calpain2 inh	Furin inh
CCOC(=O)c1oc2ccc(OC)cc2c1CSc1ccccn1	x	n	62.3	x	x
COc1ccc(-c2nnc(-c3sc4nc(C)cc(C)c4c3N)o2)cc1OC	x	n	n	x	x
O=C(CCOc1ccccc1)Nc1ccc(S(=O)(=O)N2CCCC2)cc1	n	n	n	56.9	n
c1ccc2nc(N3CCCC3)c(N3CCCC3)nc2c1	n	n	68.0!	n	n
CCCc1cc(=O)n2[nH]c(NCc3ccccc3Cl)nc2n1	n	n	n	n	n
O=C(Nc1ccccc1N1CCCCC1)c1ccco1	n	n	64	n	n
Oc1ccccc1N=Nc1ccccc1O	n	n	n	67.9	n
CCN1CCS/C1=C\C=C\C1=[N+](CC)CCS1	n	n	n	n	43.0
N#Cc1ccc(OC(=O)c2ccc(N=C(N)N)cc2)cc1	x	75	n	x	x
